From the supplement of paper PMC10127200
Counter-ions that a name gives are not always drawn.

Assays:
Test in all cases: Euclidean distance of Cell Painting phenotypic profile (signed KS, 77 features) to DMSO centroid (dimensionless distance); 5 or 10 uM (library dependent); higher = stronger phenotypic change vs DMSO (phenoactivity)
Conditions in all cases: 48 h
[1] = system: 786-O
Method in brief: (§1)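 Library compounds were applied at 10 or 5 uM, depending on the library, with 0.1% DMSO final, for 48 h to five cancer lines and a healthy fibroblast line. After staining, cells were imaged confocally at 20X across 9 fields per well, and Harmony extracted 77 features, each scored as a signed Kolmogorov-Smirnov statistic against vehicle wells on the same plate. Phenoactivity is the Euclidean distance between each profile and the median vehicle profile, with profiles first plate-position corrected, correlation-weighted and averaged over replicates at the top dose.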

[2] = system: A549
Method in brief: as §1

[3] = system: DU145
Method in brief: as §1

[4] = system: FB
Method in brief: as §1

[5] = system: HEPG2
Method in brief: as §1

[6] = system: OVCAR4
Method in brief: as §1

Work on `CCN(CC)Cc1cc(Nc2ccnc3cc(Cl)ccc23)ccc1O` [Amodiaquine dihydrochloride dihydrate] yielded an Euclidean distance [1] of 3.19, an Euclidean distance [2] of 3.25 and an Euclidean distance [3] of 1.79. It also gave an Euclidean distance [4] of 3.65, an Euclidean distance [5] of 3.36 and an Euclidean distance [6] of 2.54.

`COc1ccc(CC2c3cc(OC)c(OC)cc3CC[N+]2(C)CCC(=O)OCCCCCOC(=O)CC[N+]2(C)CCc3cc(OC)c(OC)cc3C2Cc2ccc(OC)c(OC)c2)cc1OC` (stereo not given) [Atracurium Besylate] was tested, and the Euclidean distance [1] was 1.83, the Euclidean distance [2] was 0.711 and the Euclidean distance [3] was 1.16. For the same compound, the Euclidean distance [4] was 0.918, the Euclidean distance [5] was 1.14 and the Euclidean distance [6] was 1.51.

In the case of `O=C(O)CCC(=O)OC[C@@H](NC(=O)C(Cl)Cl)[C@H](O)c1ccc([N+](=O)[O-])cc1` [Chloramphenicol sodium succinate], the Euclidean distance [1] is reported as 1.83, the Euclidean distance [2] is reported as 1.28 and the Euclidean distance [3] is reported as 0.814. The Euclidean distance [4] was 0.919, the Euclidean distance [5] was 0.53 and the Euclidean distance [6] was 1.07.

`CCCCC(=O)N(Cc1ccc(-c2ccccc2-c2nnn[nH]2)cc1)[C@H](C(=O)O)C(C)C` [Valsartan] was tested, and the Euclidean distance [1] was 1.68, the Euclidean distance [2] was 1.17 and the Euclidean distance [3] was 0.682. For the same compound, the Euclidean distance [4] was 0.799, the Euclidean distance [5] was 0.48 and the Euclidean distance [6] was 0.776.

`CC(C)OC(=O)OCOP(=O)(CO[C@H](C)Cn1cnc2c(N)ncnc21)OCOC(=O)OC(C)C` [Tenofovir Disoproxil Fumarate] showed an Euclidean distance [1] of 3.16, an Euclidean distance [2] of 2.92 and an Euclidean distance [3] of 1.88. For the same compound, the Euclidean distance [4] was 3.17, the Euclidean distance [5] was 3.46 and the Euclidean distance [6] was 2.99.

Compound `COc1cc2c(cc1OC)[C@H]1C[C@@H](OC(=O)[C@@H](N)C(C)C)[C@H](CC(C)C)CN1CC2` [Valbenazine tosylate] has an Euclidean distance [1] of 0.826, an Euclidean distance [2] of 0.503 and an Euclidean distance [3] of 1.01. The Euclidean distance [4] was 0.778, the Euclidean distance [5] was 0.752 and the Euclidean distance [6] was 1.05.

Work on `CC(C)OC(=O)C(C)(C)Oc1ccc(C(=O)c2ccc(Cl)cc2)cc1` [Fenofibrate] yielded an Euclidean distance [1] of 1.18, an Euclidean distance [2] of 0.803 and an Euclidean distance [3] of 0.9. The Euclidean distance [4] was 1.1, the Euclidean distance [5] was 1.75 and the Euclidean distance [6] was 1.73.

Work on `Oc1ccc(Nc2nc(-c3ccc(Cl)cc3)cs2)cc1` yielded an Euclidean distance [1] of 1.72, an Euclidean distance [2] of 2.03 and an Euclidean distance [3] of 1.54. The Euclidean distance [4] was 2.15, the Euclidean distance [5] was 2.49 and the Euclidean distance [6] was 1.41.

`CC1Cc2ccccc2N1NC(=O)c1ccc(Cl)c(S(N)(=O)=O)c1` (stereo not given) [Indapamide] showed an Euclidean distance [1] of 0.856, an Euclidean distance [2] of 0.679 and an Euclidean distance [3] of 1.26. The Euclidean distance [4] was 0.772, the Euclidean distance [5] was 1.91 and the Euclidean distance [6] was 1.41.

Work on `CC(C(=O)O)c1cccc(C(=O)c2ccccc2)c1` (stereo not given) [Ketoprofen] yielded an Euclidean distance [1] of 1.28, an Euclidean distance [2] of 0.765 and an Euclidean distance [3] of 2.29. The Euclidean distance [4] was 0.989, the Euclidean distance [5] was 0.77 and the Euclidean distance [6] was 1.42.

`Cc1nc2c([nH]1)-c1ccccc1N(C(=O)c1ccc(NC(=O)c3ccccc3-c3ccccc3)cc1)CC2` [Conivaptan HCl] gave an Euclidean distance [1] of 1.3, an Euclidean distance [2] of 1.1 and an Euclidean distance [3] of 1.42. It also gave an Euclidean distance [4] of 1.28, an Euclidean distance [5] of 1.72 and an Euclidean distance [6] of 1.57.

For `NS(=O)(=O)c1cc(C(=O)O)c(NCc2ccco2)cc1Cl` [Furosemide], the Euclidean distance [1] was 1.62, the Euclidean distance [2] was 0.823 and the Euclidean distance [3] was 1.83. The Euclidean distance [4] was 1.25, the Euclidean distance [5] was 0.788 and the Euclidean distance [6] was 0.747.

Compound `O=C(O)Cc1ccccc1Nc1c(Cl)cccc1Cl` [Diclofenac Epolamine] has an Euclidean distance [1] of 0.939, an Euclidean distance [2] of 0.571 and an Euclidean distance [3] of 1.14. It also gave an Euclidean distance [4] of 0.969, an Euclidean distance [5] of 0.65 and an Euclidean distance [6] of 1.22.

`CC(C)c1nc(CN(C)C(=O)N[C@@H](CCN2CCOCC2)C(=O)N[C@H](CC[C@H](Cc2ccccc2)NC(=O)OCc2cncs2)Cc2ccccc2)cs1` [Cobicistat (GS-9350)] was tested, and the Euclidean distance [1] was 2.05, the Euclidean distance [2] was 2.31 and the Euclidean distance [3] was 1.67. The Euclidean distance [4] was 1.66, the Euclidean distance [5] was 1.23 and the Euclidean distance [6] was 1.96.

`C=C[C@@H]1C[C@]1(NC(=O)[C@@H]1C[C@@H](Oc2ncc(OC)c3ccc(Cl)cc23)CN1C(=O)[C@@H](NC(=O)OC(C)(C)C)C(C)(C)C)C(=O)NS(=O)(=O)C1CC1` [Asunaprevir] gave an Euclidean distance [1] of 1.27, an Euclidean distance [2] of 1.49 and an Euclidean distance [3] of 0.966. It also gave an Euclidean distance [4] of 0.784, an Euclidean distance [5] of 0.47 and an Euclidean distance [6] of 1.08.

Work on `CC1=Nc2ccc(Cl)cc2S(=O)(=O)N1` [Diazoxide] yielded an Euclidean distance [1] of 1.25, an Euclidean distance [2] of 0.782 and an Euclidean distance [3] of 1.19. It also gave an Euclidean distance [4] of 1.21, an Euclidean distance [5] of 1.01 and an Euclidean distance [6] of 1.25.

In the case of `C[N+](C)(C)NCCC(=O)[O-]` [Mildronate], the Euclidean distance [1] is reported as 1.41, the Euclidean distance [2] is reported as 1.05 and the Euclidean distance [3] is reported as 1.05. It also gave an Euclidean distance [4] of 1.1, an Euclidean distance [5] of 0.54 and an Euclidean distance [6] of 0.82.

`CCC(=O)c1c(O)cc(O)cc1O` [Flopropione] gave an Euclidean distance [1] of 1.34, an Euclidean distance [2] of 0.879 and an Euclidean distance [3] of 1.2. It also gave an Euclidean distance [4] of 1.39, an Euclidean distance [5] of 0.447 and an Euclidean distance [6] of 1.04.

In the case of `Clc1cccc(Cl)c1NC1=NCCN1` [Clonidine HCl], the Euclidean distance [1] is reported as 1.05, the Euclidean distance [2] is reported as 1.46 and the Euclidean distance [3] is reported as 1.32. For the same compound, the Euclidean distance [4] was 1.16, the Euclidean distance [5] was 0.83 and the Euclidean distance [6] was 1.24.

Compound `O=C1OC(OC(=O)c2cccnc2Nc2cccc(C(F)(F)F)c2)c2ccccc21` (stereo not given) [Talniflumate] has an Euclidean distance [1] of 0.81, an Euclidean distance [2] of 0.859 and an Euclidean distance [3] of 0.922. For the same compound, the Euclidean distance [4] was 0.783, the Euclidean distance [5] was 0.818 and the Euclidean distance [6] was 1.

For `COc1cc(O)c2c(c1)oc(=O)c1c3cc(O)c(O)cc3oc21` [Wedelolactone], the Euclidean distance [1] was 1.08, the Euclidean distance [2] was 1.94 and the Euclidean distance [3] was 1.02. It also gave an Euclidean distance [4] of 2.37, an Euclidean distance [5] of 2.5 and an Euclidean distance [6] of 2.37.

Compound `CC[C@]12CCCN3CCc4c(n(c5ccccc45)[C@@](O)(C(=O)OC)C1)[C@@H]32` [Vincamine] has an Euclidean distance [1] of 1.3, an Euclidean distance [2] of 1.33 and an Euclidean distance [3] of 0.578. For the same compound, the Euclidean distance [4] was 0.795, the Euclidean distance [5] was 0.91 and the Euclidean distance [6] was 1.18.

In the case of `Cc1ccc(NS(=O)(=O)c2cccc(C#N)c2)c2[nH]cc(C#N)c12`, the Euclidean distance [1] is reported as 1.84, the Euclidean distance [2] is reported as 2.34 and the Euclidean distance [3] is reported as 1.67. The Euclidean distance [4] was 1.89, the Euclidean distance [5] was 2.04 and the Euclidean distance [6] was 2.09.

`CC(C)(C(=O)O)c1ccc(C(O)CCCN2CCC(C(O)(c3ccccc3)c3ccccc3)CC2)cc1` (stereo not given) [Fexofenadine HCl] was tested, and the Euclidean distance [1] was 1.52, the Euclidean distance [2] was 0.838 and the Euclidean distance [3] was 0.779. For the same compound, the Euclidean distance [4] was 0.629, the Euclidean distance [5] was 0.305 and the Euclidean distance [6] was 1.91.

With `CC(=O)OC1CC2CCC1(C)C2(C)C` (stereo not given) [Bornyl acetate] the Euclidean distance [1] was 1.09, the Euclidean distance [2] was 0.894 and the Euclidean distance [3] was 1.24. For the same compound, the Euclidean distance [4] was 1.11, the Euclidean distance [5] was 0.74 and the Euclidean distance [6] was 1.29.
